# Laboratory results as given in the supplement of paper PMC12645437, “Orthogonal IMiD-Degron Pairs Induce Selective Protein Degradation in Cells” (ACS Chemical Biology, 2025).
# The full ranking holds about 8,300 sequences; the median of “log2 fold change of degron read counts, EGFP-low vs EGFP+ sorted cells (limma voom), compound-induced degradation” is about -1.1, and the highest 2% start at about 3.2. The list comes from a sample in which the highest values are over-represented; it also holds similar and randomly drawn sequences.
# T1: CRBN, Q96SW2
# T1 chain: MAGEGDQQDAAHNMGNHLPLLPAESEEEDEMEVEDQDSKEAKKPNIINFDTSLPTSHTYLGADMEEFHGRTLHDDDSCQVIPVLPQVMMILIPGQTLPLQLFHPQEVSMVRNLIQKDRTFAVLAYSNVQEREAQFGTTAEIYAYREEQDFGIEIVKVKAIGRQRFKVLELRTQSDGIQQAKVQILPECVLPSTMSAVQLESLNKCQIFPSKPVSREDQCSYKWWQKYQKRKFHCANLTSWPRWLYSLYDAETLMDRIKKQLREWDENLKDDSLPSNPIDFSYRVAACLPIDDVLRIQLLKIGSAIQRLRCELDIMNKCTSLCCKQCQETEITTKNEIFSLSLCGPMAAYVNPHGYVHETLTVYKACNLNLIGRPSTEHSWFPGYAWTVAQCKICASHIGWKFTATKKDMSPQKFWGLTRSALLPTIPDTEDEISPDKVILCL
# B1: 46F_47E_49N_50Q_52G_53A_54G_55F_67L_, Q9UKT9 (peptide)
# chain: FECNQCGAGFTQKGNLLRHIKL
# B2: 46L_47L_49N_50Q_52G_53F_54Q_55C_67L_, Q9UKT9 (peptide)
# chain: LLCNQCGFQCTQKGNLLRHIKL
# B3: 46F_47Q_49N_50V_52G_53A_54Y_55F_67L_, Q9UKT9 (peptide)
# chain: FQCNVCGAYFTQKGNLLRHIKL
# B4: 46F_47I_49E_50I_52G_53H_54A_55F_67L_, Q9UKT9 (peptide)
# chain: FICEICGHAFTQKGNLLRHIKL
# B5: 46F_47R_49D_50Q_52G_53A_54C_55F_67L_, Q9UKT9 (peptide)
# chain: FRCDQCGACFTQKGNLLRHIKL
# B6: 46F_47H_49E_50I_52G_53H_54S_55F_67L_, Q9UKT9 (peptide)
# chain: FHCEICGHSFTQKGNLLRHIKL
# B7: 46F_47T_49N_50Q_52G_53H_54F_55F_67L_, Q9UKT9 (peptide)
# chain: FTCNQCGHFFTQKGNLLRHIKL
# B8: 46F_47I_49E_50I_52G_53R_54C_55F_67L_, Q9UKT9 (peptide)
# chain: FICEICGRCFTQKGNLLRHIKL
# B9: 46F_47C_49P_50V_52G_53A_54H_55F_67L_, Q9UKT9 (peptide)
# chain: FCCPVCGAHFTQKGNLLRHIKL
# B10: 46L_47R_49N_50Q_52G_53F_54F_55C_67L_, Q9UKT9 (peptide)
# chain: LRCNQCGFFCTQKGNLLRHIKL
# B11: 46F_47K_49E_50I_52G_53A_54S_55F_67L_, Q9UKT9 (peptide)
# chain: FKCEICGASFTQKGNLLRHIKL
# B12: 46F_47Q_49E_50I_52G_53A_54S_55F_67L_, Q9UKT9 (peptide)
# chain: FQCEICGASFTQKGNLLRHIKL
# B13: 46F_47H_49E_50I_52G_53A_54S_55F_67L_, Q9UKT9 (peptide)
# chain: FHCEICGASFTQKGNLLRHIKL
# B14: 46F_47S_49E_50I_52G_53A_54S_55F_67L_, Q9UKT9 (peptide)
# chain: FSCEICGASFTQKGNLLRHIKL
# B15: 46F_47D_49E_50I_52G_53A_54S_55F_67L_, Q9UKT9 (peptide)
# chain: FDCEICGASFTQKGNLLRHIKL
# B16: 46F_47M_49E_50I_52G_53A_54S_55F_67L_, Q9UKT9 (peptide)
# chain: FMCEICGASFTQKGNLLRHIKL
# B17: 46F_47Y_49E_50I_52G_53A_54S_55F_67L_, Q9UKT9 (peptide)
# chain: FYCEICGASFTQKGNLLRHIKL
# B18: 46F_47G_49E_50I_52G_53A_54S_55F_67L_, Q9UKT9 (peptide)
# chain: FGCEICGASFTQKGNLLRHIKL
# B19: 46F_47C_49E_50I_52G_53A_54S_55F_67L_, Q9UKT9 (peptide)
# chain: FCCEICGASFTQKGNLLRHIKL
# Molecular target: T1, CRBN, Q96SW2
# Test: log2 fold change of degron read counts, EGFP-low vs EGFP+ sorted cells (limma voom), compound-induced degradation; higher = more compound-induced degradation of the degron-EGFP fusion; degrons are variants of IKZF1/3 zinc finger 2; compound dose not given here
# Settings: Jurkat, 18 h
# [1] = compound: compound 19 (5-tert-butyl-thalidomide)
# [2] = compound: compound 22 (5-morpholino-thalidomide)
# [3] = compound: compound 33 (diphenyl IMiD analogue)
# 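Note: pooled lentiviral library of zinc finger degron-EGFP fusions in mCherry-positive Jurkat cells, FACS-sorted after compound exposure, with degron abundance counted by next-generation sequencing.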
Sequence,log2 fold change of degron read counts [1],log2 fold change of degron read counts [2],log2 fold change of degron read counts [3],log2 fold change of degron read counts (compound: thalidomide)
B1,-2.2,-2.79,-2.43,-2.17
B2,-2.02,-1.96,-2.15,-1.68
B3,-2.25,-1.8,-0.854,1.41
B4,-3.32,-2.94,-2.31,-1.67
B5,-2.93,-3.5,-1.12,-2.52
B6,-2.93,-3.88,-2.79,-3.22
B7,-1.82,-2.32,-2.31,-2.01
B8,-2.73,-1.99,-0.856,-0.602
B9,1.59,0.752,1.65,0.961
B10,-1.45,-1.65,-1.16,-0.846
B11,1.57,-0.809,-2.2,-0.268
B12,2.5,2.8,2.23,3.75
B13,3.13,2.67,1.52,0.22
B14,3.56,2.8,2.11,1.64
B15,3.18,0.784,0.437,1.24
B16,1.61,1.94,2.9,2
B17,3.72,3.7,2.91,1.64
B18,3.07,2.12,1.77,1.03
B19,3.35,2.7,2.35,2.35
